Results filed as inconclusive are left out. The source made the active and inactive calls. Unless noted, calls come from the whole dose curve.
Experiments:
[1] = Nuclear factor erythroid 2-related factor 2/antioxidant responsive element (Nrf2/ARE) small molecule agonists: qHTS cell viability counter screen in human keratinocytes (AID 1919968; active = well fitted curve in the direction sought with a large enough effect in the repeat runs; an effect the other way counts as inactive or inconclusive; note: nearly all actives have a fitted effect of over 55% in size)
Procedure, shortened: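 Seed 1,500 KeratinoSens cells per well, then incubate 5 h at 37 C/5% CO2. Add compounds in DMSO and incubate 23 h. Add CellTiter-Fluor, wait 1 h and read fluorescence.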

[2] = Nuclear factor erythroid 2-related factor 2/antioxidant responsive element (Nrf2/ARE) small molecule agonists: luciferase reporter gene qHTS assay in human keratinocytes (AID 1919969); note: nearly all actives have a fitted effect of over 35% in size
[3] = target: Gonadotropin-releasing hormone receptor (Homo sapiens) (UniProt P30968); assay: Human gonadotropin-releasing hormone receptor (GnRHR) small molecule agonists, calcium flux assay in GnRHR-HEK293 cells (AID 1920063); note: nearly all actives have a fitted effect of over 35% in size
Chain of Gonadotropin-releasing hormone receptor (Homo sapiens) (P30968 whole entry, looked up): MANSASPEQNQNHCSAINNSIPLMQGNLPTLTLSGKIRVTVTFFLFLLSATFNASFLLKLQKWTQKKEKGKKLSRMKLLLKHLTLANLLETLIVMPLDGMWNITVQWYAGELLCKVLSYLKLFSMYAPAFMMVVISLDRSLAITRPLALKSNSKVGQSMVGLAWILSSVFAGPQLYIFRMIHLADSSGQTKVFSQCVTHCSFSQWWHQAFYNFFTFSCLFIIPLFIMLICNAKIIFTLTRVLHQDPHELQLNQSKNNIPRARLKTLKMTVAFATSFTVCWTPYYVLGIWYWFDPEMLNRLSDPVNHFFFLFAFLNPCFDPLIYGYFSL
Procedure, shortened: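 Cells: HEK293 stably expressing human GnRHR. Steps: overnight (18 h) culture, 1 h calcium dye loading at 37 C, compound addition, kinetic fluorescence read at 480/540 nm. Each compound tested at 15 concentrations in triplicate.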

[4] = target: KiSS-1 receptor (Homo sapiens) (UniProt Q969F8); assay: Human kisspeptin (KISS1R) small molecule agonists, calcium flux assay in KISS1R-HEK293 cells (AID 1920064; active = well fitted curve in the direction sought with a large enough effect in the repeat runs; an effect the other way counts as inactive or inconclusive)
Chain of KiSS-1 receptor (Homo sapiens) (Q969F8 whole entry, looked up): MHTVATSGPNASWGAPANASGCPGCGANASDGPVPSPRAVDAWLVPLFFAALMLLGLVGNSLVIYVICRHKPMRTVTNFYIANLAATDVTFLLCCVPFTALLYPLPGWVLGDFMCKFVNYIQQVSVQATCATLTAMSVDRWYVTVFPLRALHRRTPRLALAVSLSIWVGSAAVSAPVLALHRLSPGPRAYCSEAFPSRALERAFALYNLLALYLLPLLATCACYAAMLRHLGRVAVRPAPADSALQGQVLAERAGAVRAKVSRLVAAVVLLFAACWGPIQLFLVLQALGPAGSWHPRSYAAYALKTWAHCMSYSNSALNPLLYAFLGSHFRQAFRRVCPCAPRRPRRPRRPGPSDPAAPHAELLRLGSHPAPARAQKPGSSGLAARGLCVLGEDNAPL
Procedure, shortened: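 Cells plated and incubated 18 h; dye added, 1 h at 37 C; compounds in DMSO pinned in; signal read at 480/540 nm every second for 3 min. Each compound tested at 15 concentrations in triplicate.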

[5] = G protein-coupled receptor (GPCR) small molecule agonists, calcium flux assay: HEK293 wild type cell line counter screen (AID 1920065)
Procedure, shortened: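 Counter-screen of the Tox21 10K library for non-specific calcium release: dye-loaded cells received compounds in DMSO and were monitored by kinetic fluorescence (480/540 nm, 3 min). Fifteen concentrations, run in triplicate.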

[6] = p53 small molecule agonists, cell-based qHTS assay with human liver microsomes (AID 1963577);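 note: p53 response element beta-lactamase reporter cells with liver microsomes plus NADPH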
Procedure, shortened: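 Steps: plate p53RE-bla cells, incubate 5 h at 37 C; add compound in DMSO; add microsomes (0.5 mg/mL final) and NADPH (0.5 mg/mL final); incubate 16 h at 37 C; add LiveBLAzer, 2 h RT; read fluorescence.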

[7] = p53 small molecule agonists, cell-based qHTS assay with rat liver microsomes (AID 1963578)
Procedure, shortened: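 Metabolic activation is supplied by rat liver microsomes with NADPH (each 0.5 mg/mL final). p53RE-bla cells incubate with compound 16 h at 37 C; reporter activity is measured by LiveBLAzer fluorescence.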

[8] = p53 small molecule agonists, cell-based qHTS assay with human liver microsomes: qHTS cell viability counter screen (AID 1963579); note: nearly all actives have a fitted effect of over 45% in size
Procedure, shortened: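 After the 460/530 nm beta-lactamase read, CellTiter-Glo was added to the same wells and luminescence measured after 30 min at room temperature, giving viability of p53RE-bla cells treated 16 h with compounds plus microsomes and NADPH.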

[9] = p53 small molecule agonists, cell-based qHTS assay with rat liver microsomes: qHTS cell viability counter screen (AID 1963580); note: nearly all actives have a fitted effect of over 45% in size
Procedure, shortened: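 p53RE-bla HCT-116 cells were exposed 16 h at 37 C to compounds with rat liver microsomes (0.5 mg/mL) and NADPH (0.5 mg/mL). Viability was measured in the same wells as ATP content by CellTiter-Glo luminescence.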

[10] = p53 small molecule agonists, cell-based qHTS assay: qHTS cell viability counter screen (AID 1963581); note: nearly all actives have a fitted effect of over 45% in size
Procedure, shortened: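 Cells: HCT-116 with p53 response element-driven beta-lactamase. Treatment: 16 h, 37 C, compounds in DMSO. Read: CellTiter-Glo luminescence after 30 min RT.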

[11] = p53 small molecule agonists, cell-based qHTS assay (AID 1963582; active = well fitted activation curve with a large enough effect in the signal ratio in the repeat runs, not every such curve was filed as active; the % refers to the signal ratio)
Procedure, shortened: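 Quantitative HTS in p53RE-bla cells: after a 5 h settling period, compounds delivered in DMSO were left on cells for 16 h at 37 C, and reporter induction was measured as fluorescence following 2 h substrate loading.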

[12] = target: 5-hydroxytryptamine receptor 2A (Homo sapiens) (UniProt P28223); assay: 5-hydroxytryptamine receptor 2A (HTR2A) small molecule antagonists, cell-based qHTS assay (AID 1963586); note: nearly all actives have a fitted effect of over 45% in size
Chain of 5-hydroxytryptamine receptor 2A (Homo sapiens) (P28223 whole entry, looked up): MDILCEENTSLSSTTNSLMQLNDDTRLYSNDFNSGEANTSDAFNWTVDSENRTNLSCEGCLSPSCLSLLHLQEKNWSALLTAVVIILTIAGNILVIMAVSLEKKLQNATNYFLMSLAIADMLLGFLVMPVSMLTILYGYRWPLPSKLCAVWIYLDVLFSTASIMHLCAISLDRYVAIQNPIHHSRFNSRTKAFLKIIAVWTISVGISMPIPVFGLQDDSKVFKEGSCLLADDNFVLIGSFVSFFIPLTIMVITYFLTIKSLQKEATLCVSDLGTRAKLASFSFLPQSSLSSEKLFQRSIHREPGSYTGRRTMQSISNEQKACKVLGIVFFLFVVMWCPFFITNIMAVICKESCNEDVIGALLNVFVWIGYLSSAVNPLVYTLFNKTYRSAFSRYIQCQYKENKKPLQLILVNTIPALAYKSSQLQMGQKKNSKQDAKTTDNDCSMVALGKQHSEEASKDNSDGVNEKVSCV
Procedure, shortened: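 Antagonist-mode intracellular calcium assay: DOI (4 nM) added after 5 min compound pre-incubation at room temperature to dye-loaded HTR2A-CHO cells. Fluorescence followed for 3 min, sampled every second.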

[13] = target: 5-hydroxytryptamine receptor 2A (Homo sapiens) (UniProt P28223); assay: 5-hydroxytryptamine receptor 2A (HTR2A) small molecule agonists, cell-based qHTS assay (AID 1963587); note: nearly all actives have a fitted effect of over 30% in size
Procedure, shortened: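 CHO cells stably expressing human HTR2A, plated 18 h, loaded with calcium dye 1 h at 37 C. Agonist mode: compounds added and intracellular calcium fluorescence recorded kinetically for 2 min at 1 sec intervals.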

[14] = target: Muscarinic acetylcholine receptor M1 (Homo sapiens) (UniProt P11229); assay: Cholinergic receptor muscarinic 1 (CHRM1) small molecule antagonists, cell-based qHTS assay (AID 1963588); note: nearly all actives have a fitted effect of over 40% in size; note: potency is the fitted concentration of half-maximal effect
Chain of Muscarinic acetylcholine receptor M1 (Homo sapiens) (P11229 whole entry, looked up): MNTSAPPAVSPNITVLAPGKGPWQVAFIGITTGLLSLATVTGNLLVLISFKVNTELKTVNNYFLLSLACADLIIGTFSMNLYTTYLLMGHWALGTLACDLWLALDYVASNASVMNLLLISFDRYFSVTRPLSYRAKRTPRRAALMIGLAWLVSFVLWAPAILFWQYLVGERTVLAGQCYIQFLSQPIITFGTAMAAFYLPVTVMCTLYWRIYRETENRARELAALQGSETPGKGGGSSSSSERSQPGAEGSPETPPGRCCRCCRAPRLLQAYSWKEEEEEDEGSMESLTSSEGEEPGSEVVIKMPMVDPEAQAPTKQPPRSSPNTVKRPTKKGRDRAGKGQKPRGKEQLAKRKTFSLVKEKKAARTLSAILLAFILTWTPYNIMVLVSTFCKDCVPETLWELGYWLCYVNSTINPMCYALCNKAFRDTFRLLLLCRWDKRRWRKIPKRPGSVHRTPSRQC
Procedure, shortened: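 CHRM1-CHO calcium-flux assay, antagonist mode. Cells were seeded 18 h, dye-loaded 1 h at 37 C and given compound for 5 min at RT, then acetylcholine was added at 50nM. FDSS fluorescence was read 3 min; 15 concentrations, three runs.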

[15] = target: Muscarinic acetylcholine receptor M1 (Homo sapiens) (UniProt P11229); assay: Cholinergic receptor muscarinic 1 (CHRM1) small molecule agonists, cell-based qHTS assay (AID 1963589); note: nearly all actives have a fitted effect of over 35% in size
Procedure, shortened: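 Agonist-mode qHTS in CHO cells stably carrying human muscarinic M1. Intracellular calcium is tracked by fluorescence every second after compound transfer; each compound runs at 15 concentrations in three independent runs.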

[16] = cAMP Responsive Elements (CRE) small molecule agonists, cell-based qHTS assay (AID 1963590)
Procedure, shortened: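 Agonist mode qHTS in CRE-bla HEK 293T cells: compounds dosed from DMSO for 3 h at 37 C/5% CO2, followed by LiveBLAzer B/G FRET substrate for 2 h at room temperature.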

[17] = cAMP Responsive Elements (CRE) small molecule antagonists, cell-based qHTS assay (AID 1963591; active = well fitted inhibition curve with a large enough effect in the signal ratio in the repeat runs, not every such curve was filed as active; the % refers to the signal ratio)
Procedure, shortened: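 Antagonist mode: test compounds are co-incubated with the adenylyl cyclase activator NKH477 (0.25 uM final) on CRE-bla HEK293T cells for 3 h at 37 °C, followed by LiveBLAzer substrate loading.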

[18] = target: Beta-2 adrenergic receptor (Homo sapiens) (UniProt P07550); assay: Adrenergic beta2 receptor (ADRB2) small molecule antagonists, cell-based qHTS assay (AID 1963592); note: series mostly up to about 92 µM; nearly all actives have a fitted effect of over 50% in size
Chain of Beta-2 adrenergic receptor (Homo sapiens) (P07550 whole entry, looked up): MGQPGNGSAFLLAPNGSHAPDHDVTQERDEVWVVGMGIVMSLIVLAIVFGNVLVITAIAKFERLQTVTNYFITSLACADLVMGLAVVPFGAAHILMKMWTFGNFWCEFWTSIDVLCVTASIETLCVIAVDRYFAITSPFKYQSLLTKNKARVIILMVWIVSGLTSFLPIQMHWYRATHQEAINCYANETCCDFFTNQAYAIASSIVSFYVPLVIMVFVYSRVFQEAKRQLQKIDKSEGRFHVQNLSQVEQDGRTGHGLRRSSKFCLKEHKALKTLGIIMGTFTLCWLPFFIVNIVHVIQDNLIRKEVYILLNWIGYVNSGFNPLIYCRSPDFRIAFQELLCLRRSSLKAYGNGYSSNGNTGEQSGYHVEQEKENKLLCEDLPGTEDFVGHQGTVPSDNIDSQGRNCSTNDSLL
Procedure, shortened: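 Cells (CHO, stable ADRB2 overexpression) incubated 18-20hr at 37C; compounds added from DMSO; agonist mix (1nM isoproterenol, 100uM IBMX, 25uM Ro-20-1724) added; 0.5hr RT; d2-cAMP and anti-cAMP-cryptate added; 1hr RT; 665/615 nm read.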

[19] = target: D(2) dopamine receptor (Homo sapiens) (UniProt P14416); assay: Dopamine D2 receptor (DRD2) small molecule antagonists, cell-based qHTS assay (AID 1963595; active = well fitted inhibition curve with a large enough effect in the signal ratio in the repeat runs, with a control signal flat; the % refers to the signal ratio)
Chain of D(2) dopamine receptor (Homo sapiens) (P14416 whole entry, looked up): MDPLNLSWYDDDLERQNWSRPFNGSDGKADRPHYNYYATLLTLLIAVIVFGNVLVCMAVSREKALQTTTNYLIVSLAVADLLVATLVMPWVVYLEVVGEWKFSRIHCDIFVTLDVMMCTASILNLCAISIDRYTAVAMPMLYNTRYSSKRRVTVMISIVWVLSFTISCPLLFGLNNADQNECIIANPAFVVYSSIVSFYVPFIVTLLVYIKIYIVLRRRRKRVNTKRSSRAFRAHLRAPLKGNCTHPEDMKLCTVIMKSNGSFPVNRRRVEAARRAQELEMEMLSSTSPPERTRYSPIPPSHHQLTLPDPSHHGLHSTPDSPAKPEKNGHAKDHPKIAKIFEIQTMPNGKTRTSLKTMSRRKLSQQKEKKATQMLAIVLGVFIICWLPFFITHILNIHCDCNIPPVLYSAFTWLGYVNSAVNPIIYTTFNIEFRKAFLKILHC
Procedure, shortened: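 HEK293 cells stably expressing DRD2 were preincubated with 0.1 mM Ro20-1724, then with compound for 10 min at room temperature. Cells were stimulated with 200 nM NKH477 plus 12 nM quinpirole for 30 min, and cAMP was read by HTRF.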

[20] = target: D(2) dopamine receptor (Homo sapiens) (UniProt P14416); assay: Dopamine D2 receptor (DRD2) small molecule agonists, cell-based qHTS assay (AID 1963594); note: nearly all actives have a fitted effect of over 35% in size
Procedure, shortened: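 HEK293 cells stably expressing human DRD2, pre-treated with PDE inhibitor Ro20-1724 (0.1 mM final) and compound 10 min at room temperature, then stimulated with NKH477 (200nM […]) for 30 min. cAMP read by HTRF (665/620 nm).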
% is set by controls: 0 for no effect and ±100 for the full control effect.

CC(=O)OCCC1CCCCC1
inactive: Potency [1] | Potency [2] | Potency [3] | Potency [4] | Potency [5] | Potency [6] | Potency [7] | Potency [8] | Potency [9] | Potency [10] | Potency [11] | Potency [12] | Potency [13] | Potency [14] | Potency [15] | Potency [16] | Potency [17] | Potency [18] | Potency [19]

CCN1CCc2nc(N)oc2CC1
inactive: Potency [1] | Potency [2] | Potency [3] | Potency [4] | Potency [5] | Potency [6] | Potency [7] | Potency [8] | Potency [9] | Potency [10] | Potency [11] | Potency [12] | Potency [13] | Potency [14] | Potency [15] | Potency [16] | Potency [17] | Potency [18] | Potency [19]

CC(C)C(=O)C(C)C
inactive: Potency [1] | Potency [2] | Potency [3] | Potency [4] | Potency [5] | Potency [6] | Potency [7] | Potency [8] | Potency [9] | Potency [10] | Potency [11] | Potency [12] | Potency [13] | Potency [14] | Potency [15] | Potency [16] | Potency [18] | Potency [20] | Potency [19]

Cc1nc(-c2ccc3c(c2)CCN(CCC2CCC(NC(=O)/C=C/c4ccc(F)cc4)CC2)CC3)no1 (stereo unspecified)
active: Potency [14] 266 nM
inactive: Potency [1] | Potency [2] | Potency [3] | Potency [4] | Potency [5] | Potency [6] | Potency [7] | Potency [8] | Potency [9] | Potency [10] | Potency [11] | Potency [12] | Potency [13] | Potency [15] | Potency [16] | Potency [18] | Potency [20] | Potency [19]

CN(C)Cc1ccccc1O
inactive: Potency [1] | Potency [2] | Potency [3] | Potency [4] | Potency [5] | Potency [6] | Potency [7] | Potency [8] | Potency [9] | Potency [10] | Potency [11] | Potency [12] | Potency [13] | Potency [14] | Potency [15] | Potency [16] | Potency [17] | Potency [20] | Potency [19]

CCCCCCCCOC(=O)CCCCCCCCC(=O)OCCCCCCCC
inactive: Potency [1] | Potency [2] | Potency [3] | Potency [4] | Potency [5] | Potency [6] | Potency [7] | Potency [8] | Potency [9] | Potency [10] | Potency [11] | Potency [12] | Potency [13] | Potency [14] | Potency [15] | Potency [16] | Potency [17] | Potency [20] | Potency [19]

O=C(OCCOCCO)c1ccccc1Nc1cccc(C(F)(F)F)c1
inactive: Potency [1] | Potency [2] | Potency [3] | Potency [4] | Potency [5] | Potency [6] | Potency [7] | Potency [8] | Potency [9] | Potency [10] | Potency [11] | Potency [12] | Potency [13] | Potency [14] | Potency [15] | Potency [16] | Potency [18] | Potency [20] | Potency [19]

CCC(=O)OCc1ccc(OC)cc1
inactive: Potency [1] | Potency [2] | Potency [3] | Potency [4] | Potency [5] | Potency [6] | Potency [7] | Potency [8] | Potency [9] | Potency [10] | Potency [11] | Potency [12] | Potency [13] | Potency [14] | Potency [15] | Potency [16] | Potency [18] | Potency [20] | Potency [19]

C=C(C)[C@@H]1CCC2=CCC[C@@H](C)[C@]2(C)C1
inactive: Potency [1] | Potency [2] | Potency [3] | Potency [4] | Potency [5] | Potency [6] | Potency [7] | Potency [8] | Potency [9] | Potency [10] | Potency [11] | Potency [12] | Potency [13] | Potency [14] | Potency [15] | Potency [16] | Potency [18] | Potency [20]

O=C(O)CCC(=O)Nc1ccc(S(=O)(=O)Nc2nccs2)cc1
inactive: Potency [1] | Potency [2] | Potency [3] | Potency [4] | Potency [5] | Potency [6] | Potency [7] | Potency [8] | Potency [9] | Potency [10] | Potency [11] | Potency [12] | Potency [13] | Potency [14] | Potency [15] | Potency [16] | Potency [17] | Potency [20] | Potency [19]

CC(=O)c1cccc([N+](=O)[O-])c1
inactive: Potency [1] | Potency [2] | Potency [3] | Potency [4] | Potency [5] | Potency [6] | Potency [7] | Potency [8] | Potency [9] | Potency [10] | Potency [11] | Potency [12] | Potency [13] | Potency [14] | Potency [15] | Potency [16] | Potency [18] | Potency [20] | Potency [19]

O=C(O)CN(CCN(CC(=O)O)CC(=O)O)CCN(CC(=O)O)CC(=O)O
inactive: activity change, negative = cytotoxicity [1] -0.92% [at 19 µM] | activity, positive = activation [2] -0.151% [at 19 µM] | activity change [3] -0.364% [at 11.8 µM, stronger effect = higher value] | activation [4] -1.13% [at 15.8 µM] | activation [5] 1.29% [at 11.8 µM] | activation [6] -9.98% [at 13.5 µM] | activation [7] -0.423% [at 13.6 µM] | activity change, negative = cytotoxicity [8] -3.04% [at 13.5 µM] | activity change, negative = cytotoxicity [9] -9.7% [at 13.5 µM] | activity change, negative = cytotoxicity [10] -11.9% [at 13.5 µM] | activation [11] 12.4% [at 13.5 µM] | activity, negative = inhibition [12] 10.6% [at 12.7 µM] | activation [13] 7.55% [at 15.9 µM] | activity, negative = inhibition [14] 9.64% [at 12.6 µM] | activation [15] -0.409% [at 15.8 µM] | activation [16] 1.22% [at 19 µM] | activity change, negative = inhibition [17] 3.68% [at 18.9 µM] | activity change, negative = inhibition [18] 2.09% [at 19 µM] | activity change, negative = inhibition [19] 6.7% [at 18.9 µM]

COCCCOc1cc(C[C@@H](C[C@H](N)[C@@H](O)C[C@H](C(=O)NCC(C)(C)C(N)=O)C(C)C)C(C)C)ccc1OC
inactive: Potency [1] | Potency [2] | Potency [3] | Potency [4] | Potency [5] | Potency [6] | Potency [7] | Potency [8] | Potency [9] | Potency [10] | Potency [11] | Potency [12] | Potency [13] | Potency [14] | Potency [15] | Potency [16] | Potency [18] | Potency [20] | Potency [19]
